# Laboratory results reported in PubChem BioAssay (NCI).
# About 83,000 compounds went through this panel and 20% of them were active in at least one assay; those are over-represented in the sample as a whole.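 Interpretation: 100, growth as untreated; towards 0, rising growth inhibition; 0, no net growth; 0 to -100, cell death. Compounds scoring below 10 were considered active.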 Values without a mark were called inactive. Calls of active or inactive are those of the source.
# Columns and labels:
# Test in all cases: NCI-60 one-dose screen, 48 h (100 = growth as untreated, 0 = no growth, -100 = all killed)
# Details in all cases: 10 µM unless noted
# NCI-H23 lung = test system: NCI-H23 lung
# NCI-H226 lung = test system: NCI-H226 lung
# NCI-H322M lung = test system: NCI-H322M lung
# HOP-62 NSCLC = test system: HOP-62 NSCLC
# NCI-H460 lung = test system: NCI-H460 lung
# HOP-92 NSCLC = test system: HOP-92 NSCLC
# NCI-H522 lung = test system: NCI-H522 lung
# A549/ATCC NSCLC = test system: A549/ATCC NSCLC
# 786-0 renal = test system: 786-0 renal
# COLO 205 colon = test system: COLO 205 colon
SMILES,growth (NCI-H23 lung),growth (NCI-H226 lung),growth (NCI-H322M lung),growth (HOP-62 NSCLC),growth (NCI-H460 lung),growth (HOP-92 NSCLC),growth (NCI-H522 lung),growth (A549/ATCC NSCLC),growth (786-0 renal),growth (COLO 205 colon)
Brc1cccc(-c2cc(-c3ccc4c(c3)OC=CO4)[nH]n2)c1,58.2%,78%,49.8%,58.1%,15.1%,96.3%,29.4%,37.5%,70.4%,36.1%
Oc1ccc(-c2nc3ccc(/C(=N\N=C\c4ccc(Cl)cc4)c4ccccc4)cc3[nH]2)cc1,94.8%,80.7%,93.7%,100%,86.4%,118%,74.6%,89.2%,66.5%,54%
COC(=O)[C@@H](Cc1c[nH]c2ccccc12)NC(=O)CCCCOc1cc(O)c2c(=O)cc(-c3ccccc3)oc2c1,35.2%,88.8%,95.8%,96.2%,94.4%,60.6%,86.7%,86.7%,97%,90.4%
CSc1ccc(/C(=N/N=C(N)N)c2ccc(Cl)cc2)cc1,12.6%,27%,30.1%,6.91% (active),-12.7% (active),-4.16% (active),-41.9% (active),4.66% (active),4.8% (active),-89.4% (active)
Cc1ccc2c(n1)C(=O)C(Cl)=C(Nc1ccccc1C(=O)OC(C)(C)C)C2=O,10.6%,74.9%,98.7%,95.3%,86.2%,-72% (active),-33.8% (active),102%,-79.2% (active),-66.1% (active)
CC1=C(C)C(=O)C(Nc2ccc(C)cc2)=C(Br)C1=O,87.7%,86.5%,104%,83.2%,102%,-35.8% (active),96.1%,100%,106%,124%
O=C(CSc1nc2ccccc2c(=O)n1-c1ccc(S(=O)(=O)Nc2ccc(Cl)nn2)cc1)Nc1ccc(S(=O)(=O)Nc2ccc(Cl)nn2)cc1,100%,99%,101%,104%,101%,107%,101%,105%,98.7%,111%
C#Cc1nc(/C=C/CCCCCCC(=O)NO)cs1,-34.2% (active),87.6%,85.2%,73.4%,51.8%,-52.3% (active),-61.4% (active),61.6%,-87.8% (active),81.8%
Cn1c2nc3ccccc3c-2cc2ccccc21,44.9%,53%,4.32% (active),51.3%,13.4%,57.2%,41.6%,28.4%,38%,26%
CC(=O)Nc1nc(C)c(-c2csc(Nc3ccccc3)n2)s1,35.2%,19.4%,27.6%,42.8%,21.8%,24.6%,9.26% (active),44.3%,25.7%,38%
NC(=O)c1c(NC(=O)c2ccc(C(F)(F)F)cc2)sc2c1CCC(=O)C2,-6.8% (active),-24% (active),92.1%,13.5%,19.1%,-25.3% (active),-25.9% (active),12.1%,24.5%,-64.7% (active)
C/C(=C(/C)C1CC1CCNC1CCC(NC(=O)OC(C)(C)C)CC1)c1ccccc1 (stereo not given),70.8%,80.1%,89.2%,84.4%,57.6%,54.8%,68.6%,73.4%,65.6%,-56% (active)
CCn1c2ccc(/C=N/N(C)S(=O)(=O)CCN(C)C)cc2c2cc(/C=N/N(C)S(=O)(=O)CCN(C)C)ccc21,43.4%,40.8%,80.8%,101%,73.5%,42.4%,36%,84.5%,50.3%,92.8%
CCOC(=O)Nc1ccc2c(ccn2C(=O)c2cccc(F)c2)c1,41.4%,53.5%,61.8%,35.2%,14.8%,76%,0.367% (active),47.6%,57.5%,-3.54% (active)
Cc1ccc2c(n1)C(=O)C(Cl)=C(Nc1cccc(C(=O)OC(C)(C)C)c1)C2=O,73.7%,82.8%,112%,108%,101%,88.8%,60.6%,106%,99.8%,119%
C[C@H]1OCC2(CCN(c3cnc(C(=O)Nc4cc(F)cc5cccnc45)cn3)CC2)[C@H]1N,75.3%,80%,81.4%,84.1%,89.1%,34.7%,31.6%,77.3%,60.1%,13.3%
CCCCCCOC(=O)c1cc(-c2ccc(F)cc2)nc2ccccc12,90.3%,91.2%,94.9%,94.4%,103%,65.9%,82.8%,101%,107%,107%
O=C(N/N=C\c1ccc([N+](=O)[O-])cc1)c1ccc2nc(-c3ccc(Br)cc3)[nH]c2c1,8.79% (active),62.4%,68.2%,29.7%,-43.8% (active),55%,5.47% (active),27.2%,36.8%,-50.6% (active)
COc1ccc(-c2cc(-c3ccc(N(C)C)cc3)n3c(n2)nc2ccccc23)cc1,68%,60.8%,82.2%,77.9%,53.3%,-5.95% (active),17.7%,38.6%,42.8%,59.4%
CC(=O)OCCCCN1C=C/C(=C\C(=O)n2ccc3ccccc32)c2ccccc21,96.2%,88.5%,98.7%,108%,102%,97.6%,99.1%,113%,107%,108%
CN1CCN(CC#CCn2c3c(c4ccccc42)C[C@]2(C)[C@H]4CC=C5[C@@H]6CC(C)(C)CC[C@]6(C(=O)N6CCOCC6)CC[C@@]5(C)[C@]4(C)CC[C@H]2C3(C)C)CC1,74%,85.7%,94.9%,91.7%,17.6%,22.5%,97%,41.9%,76.3%,87.3%
CCc1cccc2c3c(sc12)C(c1ccc(F)cc1)C(C#N)=C(/N=C/c1ccc(Cl)cc1)O3 (stereo not given),32.4%,44.6%,52.9%,36.4%,14.6%,66.6%,-43.4% (active),31.1%,34.2%,-33.6% (active)
N#Cc1cnc2ccc(-c3cnc4n[nH]nc4c3)cc2c1N1CCc2cc(F)c(Cl)cc21,14.4%,11.7%,11.1%,11.8%,17.5%,4.22% (active),-10.1% (active),11.2%,16.7%,37.8%
NS(=O)(=O)c1ccc(Nc2nc(Nc3ccccc3)nc(N3N=C(c4ccc(Cl)cc4)CC3c3ccc(Cl)cc3)n2)cc1 (stereo not given),54.8%,55.1%,64.5%,75.8%,20.1%,75%,83.6%,66.7%,65.8%,8.73% (active)
CN1CCN(Cc2ccc(NC(=O)c3cncc(C#Cc4cnc5ccc(N)nn45)c3)cc2C(F)(F)F)CC1,4.35% (active),17.2%,12.4%,-1.79% (active),14.9%,-22.7% (active),12.5%,38.2%,50.1%,-41.8% (active)
CCNC(=O)Oc1ccc(/C(=C(/C)c2ccc(Cl)cc2)c2ccc(OCCN3CCCCCC3)cc2)cc1,22.1%,80.9%,75.9%,-19.9% (active),-62.3% (active),60%,82.4%,43.9%,22.5%,-74.5% (active)
